# Data as given in paper PMC11062922 (Nature Chemical Biology, 2023).
# Read-outs that look alike come from different tables or passages of the source.
# Columns and labels:
# Design in all cases: species or system human, MV4-11 + K-562 + COLO205 + SK-N-BE2 + OVCAR-8
# TESK1 = details: read-out: apparent Kd, n = 1
# ROCK1 = details: read-out: apparent Kd; compound concentrations:100 nM and 1000 nM (sheet 'Samples'); n = 1
# ROCK2 = details: read-out: apparent Kd; compound concentrations:100 nM and 1000 nM (sheet 'Samples'); n = 1
compound,measurement,setting,value
COC(=O)c1cccc(NC(=O)NC2CCN(c3ccnc(Nc4ccc(F)cc4)n3)C2)c1 (stereo not shown) [GSK1379725A],potency estimated from few doses,"TESK1; compound concentrations: 100 nM and 1000 nM (sheet 'Samples'), CATDS: 1",1320 nM
Cc1nnc(-c2ccc(C)c(-c3ccc(C(=O)O)cc3)c2)o1 [GW608005X],potency estimated from few doses,TESK1; compound concentrations:100 nM and 1000 nM (sheet 'Samples'),900 nM
CCn1c(-c2nonc2N)nc2cnc(Oc3cccc(NC(=O)c4ccc(N(C)C)cc4)c3)cc21 [GSK248233A],potency estimated from few doses,ROCK1,230 nM
same,potency estimated from few doses,ROCK2,181 nM
